Bioassay records deposited in PubChem BioAssay by National Center for Advancing Translational Sciences (NCATS).
GFP derepression: epigenetic modulators derepressing GFP locus in mouse cells. mouse C127i GFP locus derepression, cytometry, 30 h. Potency, µM (doses to about 46.1 µM), for inactives: top-dose GFP derepression (activation). actives 0.09% (n = 68,000). AID 597; also: % of control where 0% means no effect
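Derepression screen: silenced CMV-GFP reporter in murine C127i cells, 30 h compound incubation at 37 C, washed cells imaged by laser-scanning cytometer to enumerate GFP-expressing objects of 20 to 120 um.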
HBB splicing: hemoglobin beta splicing modulation; HBB splicing reporter cell assay, activation; EGFP reporter with mutant IVS2-654 intron; response scale: normalised to 500 nM splice-correcting PNA; Potency, µM (titrated, usually from 46.1 µM), for the others: at the top dose activation, most hits filed as activators; actives 0.06% (n = 65,000); also: potency is read from the fitted curve at half-maximal effect; 0% is about no effect
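Compounds were applied for 2 days to HeLa EGFP-654 cells, 500/well in Optimem with 2% FCS. The reporter's EGFP is disrupted by mis-splicing of beta-globin intron IVS2-654. Readout: summed well GFP fluorescence from 488 nm laser scanning; reference was 500 nM antisense […] 654 PNA.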
USP2a inhib: inhibitors of human ubiquitin-specific protease USP2a; O75604; USP2a enzymatic assay, qHTS inhibition; actives 0.1% (n = 60,000); Potency, µM (top dose mostly 38.3 µM), for the others: at the highest dose activity change, negative = inhibition, usual class: inhibitors; also: potency is read from the fitted curve at half-maximal effect; nearly all actives have a fitted effect of over 60% in size
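USP2 core (20 nM final) was preincubated with compound for 30 min at RT in 20 mM Tris-HCl pH 8.0, 2 mM CaCl2, 2 mM beta-mercaptoethanol; Ub-PLA2 (20 nM) plus NBD C6-HPC (20 uM) then added, fluorescence read after 2.5 h.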
UbGFP stabilizer: proteasome inhibitors stabilizing ubiquitin-GFP reporter; Ubiquitin-GFP reporter cells, proteasome inhibition, GFP fluorescence; response scale: untreated = 0%, 10 µM MG-132 = 100%; Potency, µM (top dose mostly 45.9 µM), without a hit: top-dose activation (GFP accumulation), most hits filed as activators; 67,000 tested, under 10 active; active = well fitted activation curve with a large enough effect, not every such curve was filed as active; inconclusive = small, poorly fitted or top-dose-only effect, or another doubt; inactive = no such curve, though single readings can be large or run the other way; also: potency is read from the fitted curve at half-maximal effect
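U2OS Ub(G76V)-GFP reporter; O/N plating, 0.5% FBS; cpd 46 uM–2.9 nM, 4 h, 37 °C; GFP+ cell count, 488/515 nm; norm. to basal vs 10 uM MG-132; CRC fit.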
Casp1 inh: caspase-1 (human) inhibition, allosteric or competitive. P29466. Caspase-1 enzyme, Ac-WEHD-AFC fluorogenic rate. Potency, µM (doses to about 57.5 µM), for the others: at the highest dose activity change, negative = inhibition, actives largely listed as inhibitors. actives 0.03% (n = 75,000). AID 900;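 also: potency is read from the fitted curve at half-maximal effect; plate controls were vehicle for no effect and no substrate for full effect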
Caspase-7 inhib: caspase-7 (human) inhibition, allosteric or competitive; P55210; recombinant caspase-7, Ac-DEVD-AFC fluorescence rate; Potency, µM (titrated, usually from 57.5 µM), for the others: top-dose activity change, negative = inhibition, most hits filed as inhibitors; actives 0.02% (n = 75,000); AID 889; active = well fitted inhibition curve with a large enough effect in the main read-out, with a control signal flat, not every such curve was filed as active; inconclusive = small, poorly fitted or top-dose-only effect, or a change in a side signal; also: potency is read from the fitted curve at half-maximal effect; % of control where 0% means no effect
* marks the source's active call; other numbers are inactive results; [ ] = remark or other dose. Most compounds without a hit are left out; they make up all but 0.24% or so of the library. Unless noted, calls follow the shape of the dose curve; as a rule, active = well fitted curve in the direction sought with a large enough effect; inconclusive = small, poorly fitted or top-dose-only effect, or another doubt; inactive = no such curve, though single readings can be large; an effect the other way counts as inactive or inconclusive.

Results for COCCCN1C(=O)c2[nH]nc(-c3ccccc3O)c2C1c1cccc(Cl)c1 (configuration not stated) ?
GFP derepression: 4.3%; HBB splicing: 4.2%[0.369 µM]; USP2a inhib: 35.8%; UbGFP stabilizer: -1.7%; Casp1 inh: -3.0%; Caspase-7 inhib: -1.6%

Results for FC(F)(F)c1ccccc1-c1nc(N2CCOCC2)c2ccccc2n1 ?
GFP derepression: 5.0%[9.22 µM]; HBB splicing: -0.3%; USP2a inhib: 10µM*; UbGFP stabilizer: 2.5%; Casp1 inh: -2.1%; Caspase-7 inhib: -26.9%

What do the screens show for `O=C(/C=C\c1ccc(O)c(O)c1)OCCc1ccccc1`?
GFP derepression: -0.1%; HBB splicing: 0.7%; USP2a inhib: -4.6%; UbGFP stabilizer: 1.0%; Casp1 inh: 6.6%; Caspase-7 inhib: 2.3%

Results for N#C/C(=C/c1ccc(N2CCCCCC2)o1)c1ccc(F)cc1 ?
GFP derepression: 3.16µM*; HBB splicing: inconclusive; USP2a inhib: 18.7%; UbGFP stabilizer: -0.1%; Casp1 inh: -10.7%; Caspase-7 inhib: -13.9%

What do the screens show for `COc1ccc(N(C)S(=O)(=O)c2ccc3c(c2)CCC(=O)N3)cc1`?
GFP derepression: -1.4%; HBB splicing: -0.7%; USP2a inhib: 3.8%; UbGFP stabilizer: -3.9%; Casp1 inh: -0.4%; Caspase-7 inhib: -1.4%

What do the screens show for `COc1ccccc1OC1=NS(=O)(=O)c2ccccc21`?
GFP derepression: 1.0%; USP2a inhib: -10.8%; UbGFP stabilizer: -1.7%; Casp1 inh: -0.3%; Caspase-7 inhib: 0.4%

What do the screens show for `FC(F)(F)c1ccccc1-c1nc(N2CCNCC2)c2ccccc2n1`?
GFP derepression: 0.7%[9.22 µM]; HBB splicing: -1.6%; USP2a inhib: -9.0%; UbGFP stabilizer: -6.2%; Casp1 inh: 3.5%; Caspase-7 inhib: 1.5%

Results for COc1ccc2nc3c(nc2c1)C(=O)c1ccccc1-3 ?
Casp1 inh: -9.9%; Caspase-7 inhib: -5.2%

Results for CN(C)S(=O)(=O)c1ccc2c(c1)/C(=C/c1cc3c([nH]1)CCCC3)C(=O)N2 ?
GFP derepression: 15.8µM*; HBB splicing: 3.98µM*; USP2a inhib: -2.6%; UbGFP stabilizer: 1.3%; Casp1 inh: -2.8%; Caspase-7 inhib: -7.9%

Results for CCCCCCC(=O)N1CCC(c2nc3c(nnn3Cc3ccccc3Cl)c(=O)[nH]2)CC1 ?
GFP derepression: -1.4%; HBB splicing: -0.1%[57.5 µM]; UbGFP stabilizer: -3.2%; Casp1 inh: -4.4%; Caspase-7 inhib: 12.6µM*

Results for O=C(CCc1ccc(O)cc1)c1c(O)cc(O)cc1O[C@@H]1O[C@@H](CO)[C@@H](O)[C@@H](O)[C@H]1O ?
GFP derepression: -2.3%[9.22 µM]; UbGFP stabilizer: 1.3%

Results for Nc1nc(N)nc(CCCCc2nc(N)nc(N)n2)n1 ?
GFP derepression: 5.6%[9.22 µM]; HBB splicing: 2.3%[9.22 µM]; UbGFP stabilizer: -6.9%[9.17 µM]

Results for N#Cc1c(-c2ccco2)c2c([nH]c1=S)CCCC2 ?
GFP derepression: -0.5%; HBB splicing: 0.8%; USP2a inhib: 12.6µM*; UbGFP stabilizer: 9.3%; Casp1 inh: inconclusive; Caspase-7 inhib: -26.0%

How did N#Cc1c(C(F)(F)F)cc(-c2ccco2)nc1SCc1ccccn1 do in these assays?
GFP derepression: inconclusive; HBB splicing: 15.8µM*; USP2a inhib: 21.4%; UbGFP stabilizer: -3.7%; Casp1 inh: -15.9%; Caspase-7 inhib: -18.9%

How did CN(C)CCCNC(=O)c1ccc(Cc2nc3ccccc3[nH]2)cc1 do in these assays?
Casp1 inh: -3.3%; Caspase-7 inhib: -0.4%

What do the screens show for `CC(=O)[C@]1(O)CC[C@@H]2[C@H]3C[C@@H](C)C4=CC(=O)CC[C@@]4(C)[C@H]3[C@@H](O)C[C@]21C`?
GFP derepression: -1.3%[9.22 µM]; HBB splicing: 4.6%[9.22 µM]; UbGFP stabilizer: 2.0%[9.17 µM]; Casp1 inh: 2.2%[11.5 µM]; Caspase-7 inhib: -5.3%[11.5 µM]

How did CCN(CC)c1cccc(OC2=NS(=O)(=O)c3ccccc32)c1 do in these assays?
GFP derepression: 3.16µM*; HBB splicing: 6.9%; USP2a inhib: 8.8%; UbGFP stabilizer: -15.6%; Casp1 inh: -4.2%; Caspase-7 inhib: -1.7%

How did CCCCCC[C@@H]([C@H](C)O)n1cnc2c(N)ncnc21 do in these assays?
GFP derepression: 0.0%; HBB splicing: -1.7%; USP2a inhib: 0.4%; UbGFP stabilizer: 9.5%; Casp1 inh: 2.3%; Caspase-7 inhib: 1.6%

Results for Cn1c(=O)c2c(nc(/C=C\c3cccc(Cl)c3)n2C)n(C)c1=O ?
GFP derepression: -1.1%; HBB splicing: 2.7%; USP2a inhib: 10.3%; UbGFP stabilizer: 0.0%; Casp1 inh: -1.2%; Caspase-7 inhib: -3.2%

Results for C/C1=C2N=C(/C=C3N=C(/C(C)=C4\[N-]C(C)(C5N=C1C(C)(CCC(=O)NCC(C)OP(=O)([O-])O[C@H]1C(O)C(n6cnc7cc(C)c(C)cc76)O[C@@H]1CO)C5CC(N)=O)C(C)(CC(N)=O)C4CCC(N)=O)C(C)(CC(N)=O)C\3CCC(N)=O)C(C)(C)C/2CCC(N)=O.[CH2-]C1OC(n2cnc3c(N)ncnc32)C(O)C1O.[Co] (some centres not stated) ?
USP2a inhib: 3.16µM*; Casp1 inh: inconclusive; Caspase-7 inhib: -17.6%

What do the screens show for `O=C(C1CCCCC1)N1CCC(c2nc3c(nnn3Cc3ccccc3Cl)c(=O)[nH]2)CC1`?
GFP derepression: -1.3%; USP2a inhib: 33.8%; UbGFP stabilizer: -3.9%; Casp1 inh: 0.0%; Caspase-7 inhib: inconclusive

How did Nc1ccn([C@@H]2O[C@@H](CO)[C@@H](O)[C@H]2O)c(=O)n1 do in these assays?
GFP derepression: -1.1%; HBB splicing: 1.4%; USP2a inhib: 0.6%; UbGFP stabilizer: 10.1%; Casp1 inh: 4.1%; Caspase-7 inhib: 0.9%

Results for S=C([S-])NCCNC(=S)[S-].[Zn+2] ?
HBB splicing: 2.5%; Casp1 inh: 0.9%; Caspase-7 inhib: -9.9%

Results for COC(=O)/C(=C1/Oc2cc(C)oc(=O)c2S1)C(F)(F)F ?
GFP derepression: 10µM*

What do the screens show for `Cc1cc(O)c(-c2n[nH]c3c2C(c2cccc(O)c2)N(Cc2cccnc2)C3=O)cc1Cl` (configuration not stated)?
GFP derepression: -2.1%; HBB splicing: 4.4%[0.369 µM]; USP2a inhib: 24.7%; UbGFP stabilizer: 0.0%; Casp1 inh: -2.1%; Caspase-7 inhib: 31.6µM*

Results for O=S(=O)(Nc1cccnc1)c1cccc2cccnc12 ?
HBB splicing: -1.0%; UbGFP stabilizer: 16.8%; Casp1 inh: -0.8%; Caspase-7 inhib: -1.7%
